Data: PubChem BioAssay (Tox21)
Records with an inconclusive call do not appear. Active and inactive are the calls of the source. Unless noted, calls follow the shape of the dose curve; as a rule, active = well fitted curve in the direction sought with a large enough effect in the repeat runs; inconclusive = weak or mixed curves; inactive = flat fitted curve, though single readings scatter.

Legend:
[1] = qHTS assay to test for compound auto fluorescence at 535 nm (green) in HEK293 cells (AID 720680)
[2] = qHTS assay to test for compound auto fluorescence at 460 nm (blue) in HEK293 cell free culture (AID 720681)
Procedure, shortened: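 Compounds were added to cell-free DMEM with 10% FBS and fluorescence read directly. The blue channel used 405 nm excitation and 460 nm emission, with triamterene as the reference fluorophore.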

[3] = qHTS assay to test for compound auto fluorescence at 535 nm (green) in HEK293 cell free culture (AID 720682)
Procedure, shortened: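 Intrinsic compound fluorescence is measured in culture medium containing 10% FBS, with excitation at 485 nm and detection at 535 nm, referenced to fluorescein.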

[4] = qHTS assay to test for compound auto fluorescence at 590 nm (red) in HEK293 cell free culture (AID 720683)
Procedure, shortened: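 Cell-free wells of DMEM with 10% FBS received compound, and intrinsic fluorescence was read at excitation/emission 540/590 nm. Values expressed as equivalence to Rose Bengal sodium.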

[5] = qHTS assay to test for compound auto fluorescence at 460 nm (blue) in HepG2 cell free culture (AID 720685)
Procedure, shortened: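 Compound (23 nL) or DMSO pinned into cell-free MEM with 10% FBS; blue fluorescence read at 405/460 nm excitation/emission, expressed as auto-fluorescence equivalency to triamterene.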

[6] = qHTS assay to test for compound auto fluorescence at 535 nm (green) in HepG2 cell free culture (AID 720686)
[7] = qHTS assay to test for compound auto fluorescence at 460 nm (blue) in HepG2 cells (AID 720687)
Procedure, shortened: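 HepG2 cells in MEM with 10% FBS, attached overnight at 37 C, were exposed to compound or DMSO for 1 hr at 37 C, 5% CO2. Blue fluorescence was read at 405/460 nm, with triamterene as reference fluorophore.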

[8] = target: Glucocorticoid receptor (Homo sapiens) (UniProt P04150); assay: qHTS assay to identify small molecule agonists of the glucocorticoid receptor (GR) signaling pathway (AID 720691; active = well fitted activation curve with a large enough effect in the signal ratio in the repeat runs, not every such curve was filed as active; the % refers to the signal ratio)
Glucocorticoid receptor (Homo sapiens), sequence (P04150 whole entry, looked up): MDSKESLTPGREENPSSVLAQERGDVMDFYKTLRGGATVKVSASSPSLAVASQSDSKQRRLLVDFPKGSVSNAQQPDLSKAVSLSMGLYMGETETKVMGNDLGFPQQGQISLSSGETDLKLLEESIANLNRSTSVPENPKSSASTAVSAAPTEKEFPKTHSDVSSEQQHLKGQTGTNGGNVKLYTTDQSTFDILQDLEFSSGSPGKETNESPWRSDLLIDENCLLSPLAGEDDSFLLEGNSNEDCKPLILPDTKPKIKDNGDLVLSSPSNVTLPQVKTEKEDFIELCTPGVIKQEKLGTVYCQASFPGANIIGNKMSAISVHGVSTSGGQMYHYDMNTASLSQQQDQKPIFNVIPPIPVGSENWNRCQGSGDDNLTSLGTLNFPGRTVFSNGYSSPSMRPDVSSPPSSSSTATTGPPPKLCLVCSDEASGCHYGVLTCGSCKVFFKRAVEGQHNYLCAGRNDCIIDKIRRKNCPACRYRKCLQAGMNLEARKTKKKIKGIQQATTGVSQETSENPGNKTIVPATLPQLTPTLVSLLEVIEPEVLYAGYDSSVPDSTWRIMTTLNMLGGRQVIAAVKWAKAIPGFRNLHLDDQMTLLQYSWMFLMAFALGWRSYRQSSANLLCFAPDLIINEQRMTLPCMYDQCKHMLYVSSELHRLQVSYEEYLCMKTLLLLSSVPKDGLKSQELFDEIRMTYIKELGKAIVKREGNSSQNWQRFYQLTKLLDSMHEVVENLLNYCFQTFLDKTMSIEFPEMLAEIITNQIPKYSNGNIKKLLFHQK
Procedure, shortened: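 Agonist mode in a HeLa line carrying a GRE-controlled beta-lactamase reporter. Compounds act for 18 h at 37 C before a 2 h room-temperature FRET substrate step and fluorescence reading.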

[9] = target: Glucocorticoid receptor (Homo sapiens) (UniProt P04150); assay: qHTS assay to identify small molecule antagonists of the glucocorticoid receptor (GR) signaling pathway (AID 720692; active = well fitted inhibition curve with a large enough effect in the signal ratio in the repeat runs, not every such curve was filed as active; the % refers to the signal ratio)
Procedure, shortened: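 Cells plated, rested 4 h at 37 C/5% CO2; compounds in DMSO pin-transferred; dexamethasone added to 5 nM final; 18 h at 37 C; B/G FRET substrate added, 2 h room temperature; fluorescence measured.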

[10] = qHTS assay to test for compound auto fluorescence at 590 nm (red) in HepG2 cell free culture (AID 720684)
Procedure, shortened: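 Compounds are added to culture medium (MEM, 10% FBS) lacking cells, then fluorescence is read at excitation 540 nm, emission 590 nm, with Rose Bengal sodium as the equivalency standard.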
% is scaled to controls: 0 for no effect and ±100 for the full control effect.

O=c1[nH]c(=O)n([C@H]2C[C@H](O)[C@@H](CO)O2)cc1C(F)(F)F
inactive: outcome [1] | outcome [2] | outcome [3] | outcome [4] | outcome [5] | outcome [6] | outcome [7]

CCCCCCC
inactive: outcome [1] | outcome [2] | outcome [3] | outcome [4] | outcome [5] | outcome [6] | outcome [7] | Potency [8]

CCN(O)CC
inactive: outcome [1] | outcome [2] | outcome [3] | outcome [4] | outcome [5] | outcome [7]

Cc1ccc([N+](=O)[O-])cc1Cl
inactive: outcome [1] | outcome [2] | outcome [3] | outcome [4] | outcome [5] | outcome [6] | outcome [7] | Potency [8] | Potency [9]

CC(C)(CO)[C@@H](O)C(=O)NCCC(=O)O
inactive: outcome [1] | outcome [3] | outcome [4] | outcome [10] | outcome [5] | outcome [6] | outcome [7]

CCC(=O)O[C@]1(C(=O)SCF)[C@H](C)C[C@H]2[C@@H]3C[C@H](F)C4=CC(=O)C=C[C@]4(C)[C@@]3(F)[C@@H](O)C[C@@]21C
inactive: fluorescence, % of fluorescein [1] 0.0173% [at 18.6 µM] | activity change [3] 0.0558% [at 18.6 µM] | fluorescence, % of fluorescent control [4] -0.193% [at 18.6 µM] | fluorescence, % of Rose Bengal [10] 0.622% [at 18.6 µM] | fluorescence, % of fluorescent control [5] 0.0563% [at 18.6 µM] | fluorescence, % of fluorescein control [6] 0.0971% [at 18.6 µM] | fluorescence, % of fluorescent control [7] -0.137% [at 18.6 µM]

C[C@@H]1CN(c2c(F)c(F)c3c(=O)c(C(=O)O)cn(C4CC4)c3c2F)C[C@H](C)N1
inactive: outcome [1] | outcome [2] | outcome [3] | outcome [4] | outcome [5] | outcome [7] | Potency [8] | Potency [9]

CCCCNc1ccc(C(=O)OCCN(CC)CC)cc1
inactive: outcome [1] | outcome [2] | outcome [3] | outcome [4] | outcome [6] | outcome [7]

O=C1CCN(c2ccccc2)N1
inactive: outcome [1] | outcome [2] | outcome [3] | outcome [4] | outcome [5] | outcome [6] | outcome [7] | Potency [8] | Potency [9]

Clc1cccc(-c2cc(Cl)cc(Cl)c2)c1
inactive: outcome [1] | outcome [3] | outcome [4] | outcome [10] | outcome [5] | outcome [6] | outcome [7]

N#Cc1ccc(C(c2ccc(C#N)cc2)n2cncn2)cc1
inactive: outcome [1] | outcome [2] | outcome [3] | outcome [4] | outcome [6] | outcome [7] | Potency [8] | Potency [9]

Cc1ccc(C(C)C)cc1O
inactive: outcome [1] | outcome [2] | outcome [3] | outcome [4] | outcome [5] | outcome [6] | outcome [7] | Potency [8] | Potency [9]

CC(C)=CCC[C@](C)(O)[C@@H]1CC=C(C)CC1
inactive: outcome [1] | outcome [2] | outcome [3] | outcome [4] | outcome [5] | outcome [6] | outcome [7] | Potency [8]

OC[C@H]1O[C@@H](O[C@H]2[C@H](O)[C@@H](O)[C@H](O)O[C@@H]2CO)[C@H](O)[C@@H](O)[C@H]1O
inactive: outcome [1] | outcome [2] | outcome [3] | outcome [4] | outcome [5] | outcome [7] | Potency [8] | Potency [9]

CC(=O)Oc1cc(C(C)C)c(OCCN(C)C)cc1C
inactive: fluorescence, % of fluorescein [1] -0.013% [at 18.6 µM] | fluorescence, % of fluorescent control [2] -0.142% [at 18.6 µM] | activity change [3] -0.0795% [at 18.6 µM] | fluorescence, % of fluorescent control [4] -0.128% [at 18.6 µM] | fluorescence, % of fluorescent control [5] -0.0726% [at 18.6 µM] | fluorescence, % of fluorescein control [6] -0.0374% [at 18.6 µM] | fluorescence, % of fluorescent control [7] -0.0099% [at 18.6 µM] | Potency [8] | Potency [9]

CC(C)C(=O)OC/C=C/c1ccccc1
inactive: outcome [1] | outcome [2] | outcome [3] | outcome [4] | outcome [5] | outcome [6] | outcome [7] | Potency [9]

O=C1CCCc2ccccc21
inactive: outcome [1] | outcome [2] | outcome [3] | outcome [4] | outcome [5] | outcome [6] | outcome [7] | Potency [9]

CC1=CC(=O)CC(C)(C)C1=O
inactive: outcome [1] | outcome [2] | outcome [3] | outcome [4] | outcome [5] | outcome [7] | Potency [8] | Potency [9]

Cc1ccc(C=O)s1
inactive: outcome [1] | outcome [2] | outcome [3] | outcome [4] | outcome [6] | outcome [7]

CCOc1ccc(NS(=O)(=O)c2ccc(N)cc2)nn1
inactive: outcome [1] | outcome [2] | outcome [3] | outcome [4] | outcome [5] | outcome [6] | outcome [7] | Potency [8] | Potency [9]

CCNCCO
inactive: outcome [1] | outcome [2] | outcome [3] | outcome [4] | outcome [5] | outcome [6] | outcome [7] | Potency [9]

CCCCCCCCOC(=O)CCCCCCCCC(=O)OCCCCCCCC
inactive: outcome [1] | outcome [2] | outcome [3] | outcome [4] | outcome [5] | outcome [6] | outcome [7] | Potency [8] | Potency [9]

CN1CCN(C2=Nc3ccccc3Oc3ccc(Cl)cc32)CC1
inactive: fluorescence, % of fluorescein [1] 0.0654% [at 18.6 µM] | fluorescence, % of fluorescent control [2] 0.0139% [at 18.6 µM] | activity change [3] -0.0046% [at 18.6 µM] | fluorescence, % of fluorescent control [4] 0.0885% [at 18.6 µM] | fluorescence, % of fluorescein control [6] 0.0479% [at 18.6 µM] | fluorescence, % of fluorescent control [7] 0.0039% [at 18.6 µM] | Potency [8]

COc1ccc(S(=O)(=O)Nc2nnc(CC(C)C)s2)cc1
inactive: outcome [1] | outcome [2] | outcome [3] | outcome [4] | outcome [5] | outcome [6] | outcome [7] | Potency [8] | Potency [9]

CC(C)(C)C1CCCCC1=O (configuration not stated)
inactive: outcome [1] | outcome [2] | outcome [3] | outcome [4] | outcome [5] | outcome [6] | outcome [7] | Potency [8]

CCOC(=O)NCCC[Si](OCC)(OCC)OCC
inactive: outcome [1] | outcome [2] | outcome [3] | outcome [4] | outcome [7]

O=C(O)CN(CCN(CC(=O)O)CC(=O)O)CCN(CC(=O)O)CC(=O)O
inactive: outcome [1] | outcome [2] | outcome [3] | outcome [4] | outcome [6] | outcome [7]

CCCOCCC
inactive: outcome [1] | outcome [2] | outcome [3] | outcome [4] | outcome [6] | outcome [7] | Potency [8] | Potency [9]

Cc1c[nH]c(=S)[nH]c1=O
inactive: outcome [1] | outcome [3] | outcome [4] | outcome [10] | outcome [5] | outcome [6] | outcome [7]
